Measurements reported in PubChem BioAssay (NCI).
This is part of a sample that, as a whole, favours compounds with a hit. Of some 83,000 tested, about 20% had one in any assay.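 Percent growth is the endpoint: 0 to 100 indicates growth inhibition (40 means 60% inhibition), 0 means no net growth, and negative values indicate cell death.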 Calls of active or inactive are those of the source. Rule for the calls: active = growth percent below 10; inactive = the rest.

How the values were obtained:
Assay in all cases: NCI-60 one-dose screen, 48 h (100 = growth as untreated, 0 = no growth, -100 = all killed)
Settings in all cases: 10 µM unless noted
SK-MEL-2 melanoma = test system: SK-MEL-2 melanoma
EKVX NSCLC = test system: EKVX NSCLC
SN12C renal = test system: SN12C renal
UO-31 renal = test system: UO-31 renal
ACHN renal = test system: ACHN renal
CAKI-1 renal = test system: CAKI-1 renal
A498 renal = test system: A498 renal
CCRF-CEM leukemia = test system: CCRF-CEM leukemia
MOLT-4 leukemia = test system: MOLT-4 leukemia
TK-10 renal = test system: TK-10 renal

Measured: growth

COc1cc(/C=C2\CN(C)CC3=C2Nc2nc(SC)[nH]c(=O)c2C3c2cc(OC)c(OC)c(OC)c2)cc(OC)c1OC (stereo unspecified)
inactive: SK-MEL-2 melanoma 71.8% | EKVX NSCLC 83.7% | SN12C renal 24.2% | UO-31 renal 52.4% | ACHN renal 39.2% | CAKI-1 renal 14.5% | A498 renal 95.9%
active: CCRF-CEM leukemia -0.341% | MOLT-4 leukemia 0.96%

CC1C(=O)NC2=Nc3ccccc3C(=O)NN21 (stereo unspecified)
inactive: SK-MEL-2 melanoma 96% | EKVX NSCLC 88.3% | SN12C renal 99.7% | UO-31 renal 64% | ACHN renal 93.8% | CAKI-1 renal 94.5% | A498 renal 116% | CCRF-CEM leukemia 97.3% | MOLT-4 leukemia 94.3%

CN1CCC[C@@H]1CCO[C@](C)(c1ccccc1)c1ccc(Cl)cc1
inactive: SK-MEL-2 melanoma 90.4% | EKVX NSCLC 69.3% | SN12C renal 66.5% | UO-31 renal 36.9% | ACHN renal 65.9% | CAKI-1 renal 71% | A498 renal 88.1% | CCRF-CEM leukemia 65.2% | MOLT-4 leukemia 67.7%

NC(=NCCCCCCN=C(N)/N=C(\N)Nc1ccc(Cl)cc1)/N=C(\N)Nc1ccc(Cl)cc1
inactive: EKVX NSCLC 23.9% | UO-31 renal 46.6% | ACHN renal 20.5% | CAKI-1 renal 10.3% | A498 renal 11.1% | CCRF-CEM leukemia 12.5% | MOLT-4 leukemia 21.2%
active: SK-MEL-2 melanoma -31.8% | SN12C renal 5.89%

O=C1CSC(c2ccccc2O)N1c1nnc(Cn2ccnc2)o1 (stereo unspecified)
active: CAKI-1 renal -37.5%
inactive: SK-MEL-2 melanoma 90.3% | EKVX NSCLC 81.5% | SN12C renal 66.1% | UO-31 renal 32.9% | ACHN renal 53.6% | A498 renal 99.5% | CCRF-CEM leukemia 34% | MOLT-4 leukemia 48.6%

C#C[C@]1(O)CCC2C3CCc4cc(O)ccc4C3CC[C@@]21C (stereo partly specified)
inactive: SK-MEL-2 melanoma 18.5% | EKVX NSCLC 31.6% | SN12C renal 52.3% | UO-31 renal 55.7% | ACHN renal 60.4% | CAKI-1 renal 45.3% | A498 renal 49.2% | CCRF-CEM leukemia 39% | MOLT-4 leukemia 23.4%

CCOC(=O)CCC(=O)O[C@H]1[C@H](O[C@@H]2[C@@H](C)[C@H](O[C@H]3C[C@@](C)(OC)[C@@H](O)[C@H](C)O3)[C@@H](C)C(=O)O[C@H](CC)[C@@](C)(O)[C@H](O)[C@@H](C)C(=O)[C@H](C)C[C@@]2(C)O)O[C@H](C)C[C@@H]1N(C)C
inactive: SK-MEL-2 melanoma 121% | EKVX NSCLC 100% | SN12C renal 101% | UO-31 renal 67.7% | ACHN renal 96.4% | CAKI-1 renal 93.2% | A498 renal 120% | CCRF-CEM leukemia 91.4% | MOLT-4 leukemia 94.2%

CCSc1nc(-c2cccs2)n2nc(-c3ccco3)cc2n1
inactive: SK-MEL-2 melanoma 105% | EKVX NSCLC 81.3% | SN12C renal 89.7% | UO-31 renal 79.7% | ACHN renal 94.1% | CAKI-1 renal 86.3% | A498 renal 94.4% | CCRF-CEM leukemia 88.7% | MOLT-4 leukemia 115%

C[C@H](C(=O)N[C@@H](Cc1ccc(-c2ccccc2)cc1)C(=O)NC1CC(C)(C)N(C)C(C)(C)C1)c1ccc(-c2ccccc2)c(F)c1
active: SK-MEL-2 melanoma -70.9% | EKVX NSCLC -47.8% | SN12C renal -59.2% | UO-31 renal -80.9% | ACHN renal -87.8% | A498 renal -18.2% | CCRF-CEM leukemia -45.9% | MOLT-4 leukemia -60.9%

Cc1n(Cc2ccc3ccccc3c2)c2ccccc2[n+]1Cc1ccc2ccccc2c1
inactive: UO-31 renal 30.7%
active: SK-MEL-2 melanoma -74.6% | EKVX NSCLC 9.57% | SN12C renal -44.2% | A498 renal -11.5% | CCRF-CEM leukemia -45.1% | MOLT-4 leukemia -54.7%

Nc1nc(NC2CC2)c2ncn(C3C=CC(CO)C3)c2n1 (stereo unspecified)
inactive: SK-MEL-2 melanoma 89.4% | EKVX NSCLC 115% | SN12C renal 98.2% | TK-10 renal 96.4% | ACHN renal 103% | CAKI-1 renal 90.4% | A498 renal 104% | CCRF-CEM leukemia 97.3% | MOLT-4 leukemia 76.9%

CC(C)N(Cc1ccccc1)c1c(S)ssc1=S
active: SK-MEL-2 melanoma 7.27% | EKVX NSCLC 5.44% | ACHN renal 5.95% | CAKI-1 renal -2.48% | A498 renal -7.36% | CCRF-CEM leukemia -81.6%
inactive: SN12C renal 11% | TK-10 renal 37.1%

Cc1ccccc1NC(=O)NC(CC(N)=O)c1ccc2c(c1)nc(-c1cccc(Oc3ccc(C(C)(C)C)cc3)c1)n2CCCN1CCCCC1C (stereo unspecified)
inactive: SK-MEL-2 melanoma 51.8% | EKVX NSCLC 79.2% | SN12C renal 59.1% | TK-10 renal 31.1% | ACHN renal 74.4% | CAKI-1 renal 92.6% | A498 renal 69.4%
active: CCRF-CEM leukemia 1.56% | MOLT-4 leukemia -10.6%

COc1cc(/C=C/C(=O)CC(=O)/C=C/c2ccc(OC(=O)CCNC34CC5CC(CC(C5)C3)C4)c(OC)c2)ccc1OC(=O)CCNC12CC3CC(CC(C3)C1)C2
inactive: SK-MEL-2 melanoma 11.7% | EKVX NSCLC 21.6% | SN12C renal 23.8% | TK-10 renal 70% | ACHN renal 79.2% | CAKI-1 renal 49.1% | A498 renal 83.4%
active: CCRF-CEM leukemia -23.5% | MOLT-4 leukemia -25.1%

COc1cc(C2CC(c3ccc(C)cc3)=NN2C=O)ccc1OCCN(C)C (stereo unspecified)
inactive: SK-MEL-2 melanoma 98.4% | EKVX NSCLC 90.1% | SN12C renal 95.2% | UO-31 renal 64.5% | ACHN renal 100% | A498 renal 92.4% | CCRF-CEM leukemia 88.7% | MOLT-4 leukemia 77.8%

COc1ccc2c(c1)sc1nc(-c3ccc(Br)cc3)cn12
inactive: SK-MEL-2 melanoma 106% | EKVX NSCLC 113% | SN12C renal 104% | TK-10 renal 133% | ACHN renal 110% | CAKI-1 renal 96.4% | A498 renal 84.4% | CCRF-CEM leukemia 109% | MOLT-4 leukemia 104%

COc1ccc(-c2cc(-c3nnc(SCC(=O)Nc4ccc(C(C)=O)cc4)n3-c3ccccc3)c3ccccc3n2)cc1OC
inactive: SK-MEL-2 melanoma 97.9% | EKVX NSCLC 97.7% | SN12C renal 110% | UO-31 renal 85.3% | ACHN renal 108% | A498 renal 114% | CCRF-CEM leukemia 104% | MOLT-4 leukemia 107%

Cc1ccc(/C=C/C(=O)c2ccc(F)cc2)s1
inactive: SK-MEL-2 melanoma 85.8% | EKVX NSCLC 81.1% | SN12C renal 71.7% | UO-31 renal 57.6% | ACHN renal 83% | CAKI-1 renal 78.6% | MOLT-4 leukemia 11.6%
active: CCRF-CEM leukemia 8.11%

COc1cc(/C=C/C(=O)CC(=O)/C=C/c2ccc(OC(=O)C3C4CC5CC(C4)CC3C5)c(OC)c2)ccc1OC(=O)C1C2CC3CC(C2)CC1C3 (stereo unspecified)
inactive: SK-MEL-2 melanoma 93.1% | EKVX NSCLC 109% | SN12C renal 108% | TK-10 renal 96.9% | ACHN renal 144% | CAKI-1 renal 99.6% | A498 renal 109% | CCRF-CEM leukemia 89.8% | MOLT-4 leukemia 103%

COc1cc(/C=C/C(=O)c2c(C)n([O-])c3ccccc3[n+]2=O)cc(OC)c1OC
active: CCRF-CEM leukemia -51.2% | MOLT-4 leukemia -64.5%
inactive: SK-MEL-2 melanoma 36.8% | EKVX NSCLC 35.5% | SN12C renal 54.6% | TK-10 renal 87.9% | ACHN renal 76.6% | CAKI-1 renal 26.3% | A498 renal 69.7%

CN(C)c1ccc(-c2nc3ncc(Br)cc3o2)cc1
inactive: SK-MEL-2 melanoma 92.1% | EKVX NSCLC 78.4% | SN12C renal 98.2% | TK-10 renal 140% | ACHN renal 99.9% | CAKI-1 renal 109% | A498 renal 79.8% | CCRF-CEM leukemia 77.1% | MOLT-4 leukemia 81%

O=C1NCCc2c1noc2-c1ccccc1
inactive: SK-MEL-2 melanoma 101% | EKVX NSCLC 97.8% | SN12C renal 109% | UO-31 renal 88.2% | ACHN renal 106% | A498 renal 105% | CCRF-CEM leukemia 109%

COc1cnc2c(c1)C(=O)c1c-2n(CCCN2CCNCC2)c(=O)c2cc(F)ccc12
inactive: EKVX NSCLC 18.7%
active: SK-MEL-2 melanoma -17.1% | SN12C renal 7.67% | UO-31 renal -50.1% | ACHN renal -78.1% | A498 renal -25.7% | CCRF-CEM leukemia -1.3%

CCN(CC)CCNCC(=O)Oc1ccc(/C=C/C(=O)CC(=O)/C=C/c2ccc(OC(=O)CNCCN(CC)CC)c(OC)c2)cc1OC
active: EKVX NSCLC 5.1% | SN12C renal 4.14% | CCRF-CEM leukemia -30.5%
inactive: SK-MEL-2 melanoma 10.7% | TK-10 renal 50.3% | ACHN renal 16.8% | CAKI-1 renal 22% | A498 renal 51%

CCOC(=O)/C=C1/SC(=Nc2ccc(C#N)cc2)N(Cc2ccco2)C1=O
inactive: SK-MEL-2 melanoma 78.5% | EKVX NSCLC 74% | SN12C renal 52.5% | UO-31 renal 31.6% | A498 renal 87%
active: ACHN renal -78.6% | CCRF-CEM leukemia 0.581% | MOLT-4 leukemia -6.94%

Cc1ccc(/C=C(/C#N)n2nnc3ncccc32)cc1
inactive: SK-MEL-2 melanoma 17.1% | EKVX NSCLC 24.8% | UO-31 renal 24.3% | MOLT-4 leukemia 11.8%
active: SN12C renal 8.6% | ACHN renal 0.614% | A498 renal -7.36% | CCRF-CEM leukemia 9.57%

COc1cnc2c(c1)C(=O)c1c-2n(CCCN2CCOCC2)c(=O)c2cc(F)ccc12
inactive: SK-MEL-2 melanoma 21.4% | EKVX NSCLC 17.7% | SN12C renal 12.4%
active: UO-31 renal -47.2% | ACHN renal -66.9% | CCRF-CEM leukemia 1.77% | MOLT-4 leukemia -18.5%

O=C1/C(=C\c2coc3ccccc3c2=O)c2ccccc2N1c1c(Cl)cccc1Cl
inactive: SK-MEL-2 melanoma 85.7% | EKVX NSCLC 33.1% | SN12C renal 59.5% | UO-31 renal 42.6% | A498 renal 12.6% | CCRF-CEM leukemia 21.1% | MOLT-4 leukemia 19%
active: CAKI-1 renal -7.88%

O=C(O)CCC(=O)OC[C@@H](NC(=O)C(Cl)Cl)[C@H](O)c1ccc([N+](=O)[O-])cc1
inactive: SK-MEL-2 melanoma 105% | EKVX NSCLC 106% | SN12C renal 92.9% | UO-31 renal 72% | CAKI-1 renal 89.6% | A498 renal 117% | CCRF-CEM leukemia 89.7% | MOLT-4 leukemia 90.7%

CNCCCn1c2c(c3ccc(F)cc3c1=O)C(=O)c1cc(OC)cnc1-2
active: SK-MEL-2 melanoma -9.66% | EKVX NSCLC -13.2% | SN12C renal 6.91% | UO-31 renal -89.3% | ACHN renal -57.2% | A498 renal -87.6% | CCRF-CEM leukemia 1.24% | MOLT-4 leukemia -19.8%
